Test results published in PubChem BioAssay (EPA / NIEHS).
Records with an inconclusive call do not appear. Active and inactive are the calls of the source. How the source made its calls, unless noted: active means hit-call score of the fitted dose curve at least 0.9, where 1 is the maximum; inactive means score below 0.9.

Columns and labels:
[1] = biological target: Paired box protein Pax-6 (Homo sapiens) (UniProt P26367); assay: ATG_Pax6_CIS: Attagene CIS-FACTORIAL HepG2 Assay for human Paired Box 6 (PAX6) (AID 2282956); details: HepG2 CIS-FACTORIAL PAX6 reporter transcription, RNA readout; actives raise or lower the signal
In short: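 Readout: reporter transcript fluorescence after RT-PCR and capillary electrophoresis. Cells: HepG2, transiently transfected with cis-regulated MRTUs. Exposure 24 h. Gain or loss of signal fitted bidirectionally relative to DMSO.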

[2] = ATG_PPRE_CIS: Attagene CIS-FACTORIAL HepG2 Assay for human Peroxisome Proliferator-activated Response Element (PPRE) (AID 2282958); details: HepG2 PPRE cis-element reporter, Attagene transcription factor profiling; actives raise or lower the signal
In short: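 HepG2 cells are transiently transfected with multiplexed cis-promoter reporter units to report endogenous PPAR activity. After 24 h dosing, reporter mRNA is read by RT-PCR and capillary electrophoresis. Fitting is bidirectional against DMSO.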

[3] = ATG_RORE_CIS: Attagene CIS-FACTORIAL HepG2 Assay for human RAR-related Orphan Receptor Element (RORE) (AID 2282959); details: HepG2 Attagene cis-factorial RORE reporter, mRNA; actives raise or lower the signal
In short: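 HepG2 cells carrying transiently transfected cis-regulated reporter units; RORE-driven reporter mRNA quantified 24 h post-dosing by RT-PCR, 6-FAM primer extension, HpaI digestion and capillary electrophoresis. Bidirectional fit versus DMSO.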

[4] = ATG_Sox_CIS: Attagene CIS-FACTORIAL HepG2 Assay for human SRY-box transcription factor (SOX) (AID 2282960); details: HepG2 Attagene cis-factorial SOX reporter, mRNA; actives raise or lower the signal
In short: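 HepG2 cells transiently transfected with multiple cis-regulated reporter units, then dosed for 24 h. Reporter mRNA quantified by RT-PCR, fluorescent labelling, HpaI digestion and capillary electrophoresis; bidirectional fit versus DMSO.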

[5] = ATG_SREBP_CIS: Attagene CIS-FACTORIAL HepG2 Assay for human Sterol Regulatory Element Binding (SREBP) (AID 2282962); details: HepG2 Attagene cis-factorial SREBP reporter, mRNA; actives raise or lower the signal
In short: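 Readout: fluorescent reporter-transcript peaks resolved by capillary electrophoresis after RT-PCR. Cells were human HepG2 carrying transfected cis-promoter reporter constructs, dosed for 24 h. Gain or loss of signal was fitted against DMSO controls.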

[6] = biological target: Signal transducer and activator of transcription 3 (Homo sapiens) (UniProt P40763); assay: ATG_STAT3_CIS: Attagene CIS-FACTORIAL HepG2 Assay for human Signal Transducer and Activator of Transcription 3 (STAT3) (AID 2282963); details: HepG2, Attagene cis-factorial STAT3 reporter transcription; actives raise or lower the signal
In short: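 Cis-factorial format: endogenous transcription factors in HepG2 drive transfected reporter units. After 24 h treatment, reporter RNA was reverse-transcribed, amplified, FAM-labelled and HpaI-digested before CE analysis; activity scored in both directions against DMSO.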

[7] = ATG_TA_CIS: Attagene CIS-FACTORIAL HepG2 Assay for human TA Basal Promoter (AID 2282964); details: HepG2 Attagene CIS-factorial TA basal promoter reporter; actives raise or lower the signal
In short: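 Background internal-marker endpoint from a 52-component HepG2 cis-reporter panel. Cells treated 24 h; reporter transcripts quantified via RT-PCR and CE fluorescence against DMSO baseline.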

[8] = ATG_TCF_b_cat_CIS: Attagene CIS-FACTORIAL HepG2 Assay for human T-Cell-Factor with beta-catenin (TCF/b-cat) (AID 2282965); details: HepG2 TCF/beta-catenin cis-reporter transcription, actives raise or lower the signal
In short: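 Endogenous transcription factor activity is captured through cis-promoter reporter constructs transiently introduced into human HepG2 liver cells. Induced reporter mRNA is measured after 24 h and fitted bidirectionally relative to DMSO.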

[9] = ATG_TAL_CIS: Attagene CIS-FACTORIAL HepG2 Assay for human TAL Basal Promoter (AID 2282966); details: HepG2 Attagene cis-factorial TAL promoter reporter; actives raise or lower the signal;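 further: background control endpoint measuring basal TAL promoter reporter mRNA not a specific factor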
In short: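 Endogenous transcription-factor activity is sensed in HepG2 cells through transfected cis-promoter reporter constructs. After 24 h dosing, reporter transcripts are quantified by RT-PCR and capillary electrophoresis. Gain or loss of signal is fitted relative to DMSO.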

[10] = ATG_TGFb_CIS: Attagene CIS-FACTORIAL HepG2 Assay for human Transforming Growth Factor (TGF) (AID 2282967); details: HepG2 Attagene CIS TGFb reporter, mRNA transcription; actives raise or lower the signal
In short: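 Liver HepG2 line, cis-factorial reporter panel, 24 h dosing. Quantitation: RT-PCR products labeled with 6-FAM, cut with HpaI, resolved by capillary electrophoresis; DMSO-referenced bidirectional analysis.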

[11] = ATG_VDRE_CIS: Attagene CIS-FACTORIAL HepG2 Assay for human Vitamin D Receptor Element (VDRE) (AID 2282968); details: HepG2 VDRE cis-reporter transcription, actives raise or lower the signal
In short: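 Measures endogenous factor activity through cis-element-driven reporter transcripts in transiently transfected HepG2. Cells are treated 24 h; reporter mRNA is quantified by RT-PCR and capillary electrophoresis; fitting is bidirectional.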

[12] = biological target: X-box-binding protein 1 (Homo sapiens) (UniProt P17861); assay: ATG_Xbp1_CIS: Attagene CIS-FACTORIAL HepG2 Assay for human X-box Binding Protein 1 (XBP1) (AID 2282972); details: HepG2 XBP1 cis-element reporter, Attagene multiplex; actives raise or lower the signal
In short: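 Read-out: fluorescent reporter mRNA fragments resolved by capillary electrophoresis after RT-PCR. Human HepG2 liver cells carried transfected cis-promoter reporter units and were exposed to chemicals for 24 hours. Gain or loss of signal fitted relative to DMSO baseline.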

[13] = ATG_GAL4_TRANS: Attagene TRANS-FACTORIAL HepG2 Assay for GAL4 (Internal Marker) (AID 2282976; active means hit-call score of the fitted dose curve at least 0.9, where 1 is the maximum); details: HepG2 Attagene TRANS GAL4 internal marker reporter
In short: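 Fluorescence from capillary electrophoresis of labelled RT-PCR products quantifies reporter mRNA induction after 24 h dosing of HepG2 cells carrying transfected GAL4-UAS reporter transcription units. Vehicle DMSO serves as baseline.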

[14] = biological target: Transcription factor Sp1 (Homo sapiens) (UniProt P08047); assay: ATG_Sp1_CIS: Attagene CIS-FACTORIAL HepG2 Assay for human Specificity Protein 1 (Sp1) (AID 2282961); details: HepG2 Sp1 cis-reporter transcription, actives raise or lower the signal
In short: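 HepG2 cells transiently transfected with multiplexed cis-regulated reporter constructs, chemical exposure 24 h. Reporter mRNA quantified by RT-PCR with capillary electrophoresis; bidirectional fit relative to DMSO.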

[15] = biological target: Nuclear receptor subfamily 1 group I member 3 (Homo sapiens) (UniProt Q14994); assay: ATG_CAR_TRANS: Attagene TRANS-FACTORIAL HepG2 Assay for human Constitutive Androstane Receptor (CAR) (AID 2282969; active means hit-call score of the fitted dose curve at least 0.9, where 1 is the maximum;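 further: activators raise reporter mRNA above DMSO so AC50 marks induction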); details: HepG2 Attagene TRANS-FACTORIAL CAR reporter
In short: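 Signal is reporter mRNA induction relative to DMSO, measured 24 h after dosing by RT-PCR with fluorescent primer extension and capillary electrophoresis. Human HepG2 liver cells carried transiently transfected chimeric NR-Gal4/GAL4-UAS reporter constructs.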

[16] = ATG_M_19_TRANS: Attagene TRANS-FACTORIAL HepG2 Assay for M19 Transcription Factor (Internal Marker) (AID 2282974; active means hit-call score of the fitted dose curve at least 0.9, where 1 is the maximum); details: HepG2 Attagene TRANS-FACTORIAL M19 internal marker reporter
In short: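 HepG2 transiently transfected with GAL4-UAS multiplex reporter constructs, exposed 24 h; reporter RNA quantified by RT-PCR, 6-FAM labeling, HpaI digestion and capillary electrophoresis; internal background marker fitted upward versus DMSO.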

[17] = biological target: Steroid hormone receptor ERR1 (Homo sapiens) (UniProt P11474); assay: ATG_ERRa_TRANS: Attagene TRANS-FACTORIAL HepG2 Assay for human Estrogen-Related Receptor alpha (ERRa) (AID 2282971; active means hit-call score of the fitted dose curve at least 0.9, where 1 is the maximum); details: HepG2 Attagene TRANS reporter, ERRa transactivation
In short: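 HepG2 cells were transiently transfected with multiple GAL4-UAS reporter units, then dosed with compound for 24 h. Total RNA was reverse-transcribed, reporter cDNA PCR-amplified and fluorescently labelled, and fragments resolved by capillary electrophoresis; induction was compared with DMSO.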

[18] = biological target: Estrogen-related receptor gamma (Homo sapiens) (UniProt P62508); assay: ATG_ERRg_TRANS: Attagene TRANS-FACTORIAL HepG2 Assay for human Estrogen-Related Receptor gamma (ERRg) (AID 2282977; active means hit-call score of the fitted dose curve at least 0.9, where 1 is the maximum;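 further: hits increase reporter signal over DMSO so potencies reflect activators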); details: HepG2 Attagene TRANS reporter, ERRg transactivation
In short: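 Exogenous NR-Gal4 chimera activity was assessed in HepG2 cells bearing transfected GAL4-UAS reporters. After 24 h dosing, total RNA underwent RT-PCR, fluorescent primer extension and HpaI digestion before capillary electrophoresis, with gain of signal scored against DMSO.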

Measured: AC50

Transcription factor Sp1 (Homo sapiens), sequence (P08047 whole entry, looked up): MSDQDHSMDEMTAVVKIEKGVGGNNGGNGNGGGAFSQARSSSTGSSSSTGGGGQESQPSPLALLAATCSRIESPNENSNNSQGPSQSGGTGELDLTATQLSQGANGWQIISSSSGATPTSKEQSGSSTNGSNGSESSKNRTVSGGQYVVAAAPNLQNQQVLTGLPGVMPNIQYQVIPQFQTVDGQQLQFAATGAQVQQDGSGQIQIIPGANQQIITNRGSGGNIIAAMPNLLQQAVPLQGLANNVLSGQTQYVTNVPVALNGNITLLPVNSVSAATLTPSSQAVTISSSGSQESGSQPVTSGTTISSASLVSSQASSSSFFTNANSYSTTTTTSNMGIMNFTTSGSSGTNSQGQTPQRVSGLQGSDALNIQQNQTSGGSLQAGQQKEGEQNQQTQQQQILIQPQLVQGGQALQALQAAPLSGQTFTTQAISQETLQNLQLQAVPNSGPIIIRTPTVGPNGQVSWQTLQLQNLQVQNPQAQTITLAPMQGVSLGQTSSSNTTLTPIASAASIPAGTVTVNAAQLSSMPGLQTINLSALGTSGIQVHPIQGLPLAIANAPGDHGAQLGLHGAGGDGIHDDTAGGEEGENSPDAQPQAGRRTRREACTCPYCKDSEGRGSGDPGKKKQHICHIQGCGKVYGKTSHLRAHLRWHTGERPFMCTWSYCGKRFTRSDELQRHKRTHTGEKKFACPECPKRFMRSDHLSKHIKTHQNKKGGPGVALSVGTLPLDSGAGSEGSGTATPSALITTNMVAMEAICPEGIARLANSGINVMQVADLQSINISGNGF
Nuclear receptor subfamily 1 group I member 3 (Homo sapiens), sequence (Q14994 whole entry, looked up, the tested form may be a part): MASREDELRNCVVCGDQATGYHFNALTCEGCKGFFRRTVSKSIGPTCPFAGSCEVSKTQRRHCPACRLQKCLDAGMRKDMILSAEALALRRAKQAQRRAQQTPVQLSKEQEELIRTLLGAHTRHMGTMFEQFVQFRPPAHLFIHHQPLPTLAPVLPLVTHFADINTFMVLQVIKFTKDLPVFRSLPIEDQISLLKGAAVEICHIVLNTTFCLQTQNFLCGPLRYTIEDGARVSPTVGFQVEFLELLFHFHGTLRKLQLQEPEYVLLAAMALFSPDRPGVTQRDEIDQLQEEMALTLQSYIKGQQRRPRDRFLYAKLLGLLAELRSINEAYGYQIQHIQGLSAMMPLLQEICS
Signal transducer and activator of transcription 3 (Homo sapiens), sequence (P40763 whole entry, looked up): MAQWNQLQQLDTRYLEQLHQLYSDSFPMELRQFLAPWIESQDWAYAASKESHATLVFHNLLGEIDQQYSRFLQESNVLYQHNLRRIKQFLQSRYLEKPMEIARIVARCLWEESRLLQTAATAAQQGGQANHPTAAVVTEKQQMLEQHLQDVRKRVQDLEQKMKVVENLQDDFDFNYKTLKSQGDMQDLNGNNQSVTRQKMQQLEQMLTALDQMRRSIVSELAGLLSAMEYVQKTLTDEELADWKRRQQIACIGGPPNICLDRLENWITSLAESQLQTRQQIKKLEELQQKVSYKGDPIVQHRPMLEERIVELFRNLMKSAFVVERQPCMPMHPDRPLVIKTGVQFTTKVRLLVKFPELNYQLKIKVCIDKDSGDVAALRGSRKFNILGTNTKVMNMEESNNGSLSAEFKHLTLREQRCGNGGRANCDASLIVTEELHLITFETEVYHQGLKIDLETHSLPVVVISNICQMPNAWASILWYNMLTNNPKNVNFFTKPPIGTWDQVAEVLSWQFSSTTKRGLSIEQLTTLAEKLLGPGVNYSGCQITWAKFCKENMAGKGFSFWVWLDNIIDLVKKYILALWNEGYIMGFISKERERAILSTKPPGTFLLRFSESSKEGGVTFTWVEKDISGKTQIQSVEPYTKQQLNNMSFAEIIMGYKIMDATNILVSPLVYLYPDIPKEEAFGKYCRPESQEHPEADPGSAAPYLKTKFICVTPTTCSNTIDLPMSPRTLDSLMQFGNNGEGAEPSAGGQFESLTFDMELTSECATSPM
Paired box protein Pax-6 (Homo sapiens), sequence (P26367 whole entry, looked up): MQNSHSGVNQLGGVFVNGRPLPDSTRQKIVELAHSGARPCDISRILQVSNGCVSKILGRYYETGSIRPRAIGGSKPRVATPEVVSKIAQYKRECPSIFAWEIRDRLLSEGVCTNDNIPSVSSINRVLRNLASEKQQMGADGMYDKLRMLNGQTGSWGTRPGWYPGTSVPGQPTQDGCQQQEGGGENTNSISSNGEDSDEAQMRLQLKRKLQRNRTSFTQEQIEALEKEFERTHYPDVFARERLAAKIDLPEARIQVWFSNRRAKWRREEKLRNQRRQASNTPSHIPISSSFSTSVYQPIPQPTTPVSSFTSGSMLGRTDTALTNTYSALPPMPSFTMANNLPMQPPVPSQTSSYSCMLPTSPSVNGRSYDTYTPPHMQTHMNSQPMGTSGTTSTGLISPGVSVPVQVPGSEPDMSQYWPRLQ
X-box-binding protein 1 (Homo sapiens), sequence (P17861 whole entry, looked up, the tested form may be a part): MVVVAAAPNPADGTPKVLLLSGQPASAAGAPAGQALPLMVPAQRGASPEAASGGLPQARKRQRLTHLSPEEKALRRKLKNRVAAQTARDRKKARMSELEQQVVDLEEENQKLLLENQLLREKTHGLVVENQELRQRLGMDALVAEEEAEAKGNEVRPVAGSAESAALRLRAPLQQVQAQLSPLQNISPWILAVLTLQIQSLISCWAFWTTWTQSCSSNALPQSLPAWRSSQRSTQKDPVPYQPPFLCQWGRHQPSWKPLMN
Estrogen-related receptor gamma (Homo sapiens), sequence (P62508 whole entry, looked up, the tested form may be a part): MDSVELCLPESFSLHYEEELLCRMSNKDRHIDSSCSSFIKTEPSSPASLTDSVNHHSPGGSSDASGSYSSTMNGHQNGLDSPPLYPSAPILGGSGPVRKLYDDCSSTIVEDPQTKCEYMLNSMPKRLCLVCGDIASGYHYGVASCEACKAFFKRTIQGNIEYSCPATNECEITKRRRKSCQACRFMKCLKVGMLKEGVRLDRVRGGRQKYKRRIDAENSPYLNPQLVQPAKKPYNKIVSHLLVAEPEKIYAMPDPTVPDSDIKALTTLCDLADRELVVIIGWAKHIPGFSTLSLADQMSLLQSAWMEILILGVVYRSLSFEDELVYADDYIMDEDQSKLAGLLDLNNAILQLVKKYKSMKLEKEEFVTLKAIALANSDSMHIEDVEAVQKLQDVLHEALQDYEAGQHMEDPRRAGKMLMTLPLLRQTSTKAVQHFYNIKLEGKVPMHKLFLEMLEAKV
Steroid hormone receptor ERR1 (Homo sapiens), sequence (P11474 whole entry, looked up, the tested form may be a part): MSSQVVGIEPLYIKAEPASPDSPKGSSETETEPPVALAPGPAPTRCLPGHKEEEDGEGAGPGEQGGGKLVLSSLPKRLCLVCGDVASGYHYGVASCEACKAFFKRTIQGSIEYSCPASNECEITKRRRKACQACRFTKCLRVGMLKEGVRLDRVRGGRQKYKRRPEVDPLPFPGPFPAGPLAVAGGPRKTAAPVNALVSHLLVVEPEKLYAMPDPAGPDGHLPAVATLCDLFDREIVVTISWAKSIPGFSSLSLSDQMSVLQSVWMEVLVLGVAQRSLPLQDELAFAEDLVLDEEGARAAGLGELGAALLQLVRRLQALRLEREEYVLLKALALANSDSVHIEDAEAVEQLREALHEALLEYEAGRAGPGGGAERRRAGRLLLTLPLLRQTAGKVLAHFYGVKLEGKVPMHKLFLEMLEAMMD

CCOC(=O)CN
not listed: [14] | [15] | [16] | [17] | [18]
inactive: all other assays above

CCC(C)S (stereo not given)
not listed: [3] | [13] | [17] | [18]
inactive: all other assays above

CCCC1O[C@@H]2C[C@H]3[C@@H]4CCC5=CC(=O)C=C[C@]5(C)[C@H]4[C@@H](O)C[C@]3(C)[C@]2(C(=O)CO)O1 (stereo not given in full)
active: [8] 100 µM | [10] 9.41 µM
not listed: [13] | [15] | [16] | [18]
inactive: all other assays above

CC(C)(C)OC(=O)c1ccc(O)cc1
active: [2] 87.7 µM | [3] 72.5 µM | [11] 45.4 µM | [12] 70.3 µM
not listed: [13] | [15] | [16] | [17] | [18]
inactive: all other assays above

C=C1C[C@]23C[C@@]1(O)CC[C@H]2[C@@]12C=C[C@H](O)[C@@](C)(C(=O)O1)[C@H]2[C@@H]3C(=O)O
not listed: [13] | [14] | [15] | [16] | [17]
inactive: all other assays above

CCCCN(CCCC)C(=O)N(CCCC)CCCC
inactive: [3] | [6] | [15] | [12] | [13]
active: [1] 37.2 µM | [2] 61 µM | [4] 52.2 µM | [14] 46.8 µM | [5] 54.6 µM | [7] 25.5 µM | [8] 60.6 µM | [9] 50.2 µM | [10] 59.6 µM | [11] 7.92 µM

O=C1c2ccccc2C(=O)c2c(O)ccc(O)c21
not listed: [2] | [5] | [13] | [17]
inactive: all other assays above

OCc1ccc(Cl)cc1Cl
not listed: [15] | [16] | [17] | [18]
inactive: all other assays above
